Assay results taken from PubChem BioAssay AID2314 (National Center for Advancing Translational Sciences (NCATS), 2010).
The whole screen tested about 300,000 compounds, of which about 37,000 (12%) were called active. Cut-off read from the data, not from the text of the source: active = max response mostly above about 13% (no sharp cut-off); inactive = mostly below about 14%. This excerpt belongs to a sample that is enriched for actives.

Assay: Cycloheximide Counterscreen for Small Molecule Inhibitors of Shiga Toxin; note: read at 38.3 µM for the half of the compounds with a filed dose; 0% is about no effect
Conditions: cell reporter, cycloheximide protein synthesis inhibition counterscreen; hits give high values

Q: For NS(=O)(=O)c1ccc(NC(=S)NNC(=O)c2cccs2)cc1, which max response is on record?
A: 29.3% (active)

Q: Which max response does the source give for O=C(NCCCn1ccnc1)C(=O)c1cn(CC(=O)N2CCCCCC2)c2ccccc12 here?
A: 10.1% (inactive)

Q: For O=C(NCCN1CCOCC1)Nc1cccc(Cl)c1, which max response is on record?
A: 20.1% (inactive)

Q: With O=C(CCn1nnc2ccccc21)OCC(=O)c1ccc([N+](=O)[O-])cc1 as the compound, how does the max response read?
A: -6.28% (inactive)

Q: Which max response does the source give for O=C(Nc1ccc(F)c(Cl)c1)C1CCN(S(=O)(=O)c2cccnc2)CC1 here?
A: -6.06% (inactive)

Q: Which max response does the source give for C/C(=N\NC(=O)c1cc(-c2ccc(O)cc2)nc2ccccc12)c1cccnc1 here?
A: 17% (inactive)

Q: For Cc1c(C(=O)N2CCCc3ccccc32)oc2ccccc12, which max response is on record?
A: 18.8% (active)

Q: With COc1ccc(-c2cc(=O)oc3cc(OCC(=O)N[C@@H](Cc4c[nH]c5ccccc45)C(=O)O)ccc23)cc1 as the compound, how does the max response read?
A: 0.573% (inactive)

Q: Which max response does the source give for Cn1c(=O)n(C)c2cc(S(=O)(=O)N3CCCc4ccccc43)ccc21 here?
A: -0.606% (inactive)

Q: With COc1ccc2oc(=O)cc(CN3CCOCC3)c2c1 as the compound, how does the max response read?
A: -3.2% (inactive)

Q: With NS(=O)(=O)c1ccc(Nc2nc(-c3ccccc3)cs2)cc1 as the compound, how does the max response read?
A: 18.5% (inactive)

Q: With CNc1nc(Nc2ccc(C)c(Cl)c2)nc(N)c1[N+](=O)[O-] as the compound, how does the max response read?
A: 32.5% (active)

Q: With CCCC(=O)N1c2ccc(-c3csc(N)n3)cc2CC1C (stereo not drawn) as the compound, how does the max response read?
A: 82.4% (active)

Q: Which max response does the source give for Oc1c(Br)cc(/C=N/NC(=S)NCC2CCCO2)cc1Br (stereo not drawn) here?
A: 1.44% (inactive)

Q: For Cc1ccc(C(=O)NNC(=O)c2cccs2)cc1, which max response is on record?
A: 33.4% (active)

Q: Which max response does the source give for CC(=O)c1cc2c(cc1NC(=O)Cn1nc(-c3ccc(F)cc3)ccc1=O)OCO2 here?
A: 0.865% (inactive)

Q: With O=C(N/N=C/c1ccc([N+](=O)[O-])cc1)c1c[nH]c2ccccc12 as the compound, how does the max response read?
A: 26.3% (active)

Q: With Cn1c(=O)c2c(nc(NCCNC(=O)c3ccco3)n2Cc2ccccc2F)n(C)c1=O as the compound, how does the max response read?
A: -1.04% (inactive)

Q: With CC1CN(S(=O)(=O)c2ccccc2)C(C)CN1S(=O)(=O)c1ccccc1 (stereo not drawn) as the compound, how does the max response read?
A: -3.63% (inactive)

Q: With Cc1ccccc1OCC(=O)Nc1nnc(S(=O)(=O)N2CCCC2)s1 as the compound, how does the max response read?
A: 1.8% (inactive)

Q: Which max response does the source give for C[C@@H]1C[C@@H]2O[C@H]2/C=C\C=C\C(=O)Cc2c(Cl)c(O)cc(O)c2C(=O)O1 here?
A: 8.16% (active)

Q: With COc1ccc2oc(=N)c(C(=O)Nc3ccc(Br)cc3)cc2c1 as the compound, how does the max response read?
A: -2.54% (inactive)

Q: With Cc1nn(-c2ccccc2)c2c1c(C)c(CCC(=O)NCC1CCCO1)c(=O)n2C (stereo not drawn) as the compound, how does the max response read?
A: -2.56% (inactive)

Q: With O=C(O)/C=C/C(=O)Nc1ccc(F)cc1F as the compound, how does the max response read?
A: 7.97% (inactive)

Q: For CCOC(=O)n1c(SCC(=O)N(CC)CC)nc2ccccc21, which max response is on record?
A: 0.246% (inactive)

Q: With CCCn1nnnc1NC(=O)COc1ccc(Cl)cc1C as the compound, how does the max response read?
A: 14.6% (inactive)

Q: For CCCCN1C(=O)/C(=C(/C#N)C(N)=O)c2ccccc21, which max response is on record?
A: -9.26% (inactive)

Q: Which max response does the source give for CCC(C)(C)NC(=O)C(c1ccc(O)cc1)N(Cc1ccco1)C(=O)CCC(=O)Nc1ccccn1 (stereo not drawn) here?
A: 13.8% (inactive)
